Test results published in PubChem BioAssay (NCI).
About 83,000 compounds went through this panel and 20% of them were active in at least one assay; those are over-represented in the sample as a whole.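 Assay: single dose, 48 h. Readout: percent growth (0 = no net growth; negative = cell death). Active: <10.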 Unmarked numbers belong to inactive results. Calls of active or inactive are those of the source.

Experiments:
Assay in all cases: NCI-60 one-dose screen, 48 h (100 = growth as untreated, 0 = no growth, -100 = all killed)
Conditions in all cases: 10 µM unless noted
[1] = system: SR leukemia
[2] = system: RPMI-8226 leukemia
[3] = system: OVCAR-8 ovarian
[4] = system: OVCAR-5 ovarian
[5] = system: OVCAR-4 ovarian
[6] = system: SK-OV-3 ovarian
[7] = system: IGROV1 ovarian
[8] = system: OVCAR-3 ovarian
[9] = system: HS 578T breast
[10] = system: NCI/ADR-RES ovarian

`CCCC(C)(C)COC(=O)c1cccc(N)c1` was tested, and the growth [1] was 92.8%, the growth [2] was 108% and the growth [3] was 84.2%. The growth [4] was 114%, the growth [5] was 117% and the growth [6] was 94.1%. It also gave a growth [7] of 103%, a growth [8] of 102% and a growth [9] of 99.3%. The growth [10] was 102%.

For `Cc1nccc2c3ccc(OCc4cn(-c5ccc(Br)cc5)nn4)cc3n(CCCc3ccccc3)c12`, the growth [1] was -29.8% (active), the growth [2] was 8.43% (active) and the growth [3] was 2.18% (active). It also gave a growth [4] of 49.6%, a growth [5] of 63.2% and a growth [6] of 90%. The growth [7] was 60.4%, the growth [8] was 104% and the growth [9] was -6.57% (active). The growth [10] was -36.1% (active).

With `CC(C)[C@@H]1NC(=O)[C@]2(C)CSC(=N2)c2ccnc(c2)CNC(=O)C[C@@H](/C=C/CCS)OC1=O` the growth [1] was 7.26% (active), the growth [2] was -18.5% (active) and the growth [3] was -3.79% (active). The growth [4] was 18.2%, the growth [5] was 27.3% and the growth [6] was -7.53% (active). The growth [7] was 0.54% (active), the growth [8] was -6.18% (active) and the growth [9] was 9.92% (active). For the same molecule, the growth [10] was 29.8%.

`CC1CCC(C(C)C)C(NN)C1` (stereo not given) was tested, and the growth [1] was 103%, the growth [2] was 104% and the growth [3] was 92.8%. The growth [4] was 107%, the growth [5] was 111% and the growth [6] was 91.8%. For the same molecule, the growth [7] was 109%, the growth [8] was 113% and the growth [9] was 102%. For the same molecule, the growth [10] was 106%.

`CN(C)c1ccc2cc(-c3nc4ccccc4s3)c(N)nc2c1` was tested, and the growth [1] was 20.9%, the growth [2] was 10.6% and the growth [3] was 67.8%. For the same molecule, the growth [4] was 121%, the growth [5] was 78.3% and the growth [6] was 50.9%. The growth [7] was 63.6%, the growth [8] was 11.9% and the growth [9] was 91.9%. It also gave a growth [10] of 34.3%.

In the case of `CCN(CC)CCN1C(=O)c2c(c3c4ccccc4[nH]c3c3[nH]c4ccccc4c23)C1=O`, the growth [1] is reported as 4.92% (active), the growth [2] is reported as 74.9% and the growth [3] is reported as 78.5%. For the same molecule, the growth [4] was 88.7%, the growth [5] was 72% and the growth [6] was 83.1%. It also gave a growth [7] of 83.3%, a growth [8] of 95.4% and a growth [9] of 86.7%. The growth [10] was 71.3%.

`Cc1ccc(Cn2cc(COc3ccc4c5ccnc(C)c5n(CCCc5ccccc5)c4c3)nn2)cc1` was tested, and the growth [1] was 81.9%, the growth [2] was 64.2% and the growth [3] was 94.2%. For the same molecule, the growth [4] was 103%, the growth [5] was 96% and the growth [6] was 96.9%. The growth [7] was 87.5%, the growth [8] was 92.6% and the growth [9] was 89.8%. For the same molecule, the growth [10] was 76.4%.

`COc1ccc(N)c(S)c1` gave a growth [1] of 103%, a growth [2] of 95.9% and a growth [3] of 90.6%. The growth [4] was 104%, the growth [5] was 96% and the growth [6] was 85%. It also gave a growth [7] of 94.9%, a growth [8] of 110% and a growth [9] of 102%. The growth [10] was 98.4%.

In the case of `C=C1C(=O)O[C@H]2[C@H]1CC/C(COC(=O)c1ccc(Br)cc1)=C\CC[C@@]1(C)O[C@@H]21`, the growth [1] is reported as -27.5% (active), the growth [2] is reported as -44.5% (active) and the growth [3] is reported as -36.6% (active). The growth [4] was 1.16% (active), the growth [5] was -14.3% (active) and the growth [6] was 111%. The growth [7] was -57.6% (active), the growth [8] was -81.2% (active) and the growth [9] was 17.8%. It also gave a growth [10] of 24.7%.

With `CCN(CC)C(=O)C1CCN(C(=O)c2ccccc2)CC1` the growth [1] was 102%, the growth [2] was 97.8% and the growth [3] was 103%. For the same molecule, the growth [4] was 108%, the growth [5] was 106% and the growth [6] was 102%. The growth [7] was 103%, the growth [8] was 104% and the growth [9] was 97%. It also gave a growth [10] of 97.9%.

In the case of `CCOC(=O)c1[nH]c(-c2ccc(Cl)cc2)cc1-c1cccnc1`, the growth [1] is reported as 12.9%, the growth [2] is reported as 4.59% (active) and the growth [3] is reported as 39.3%. The growth [4] was 47.3%, the growth [5] was 51.1% and the growth [6] was 7.46% (active). For the same molecule, the growth [7] was 43.9%, the growth [8] was -7.92% (active) and the growth [9] was 16.3%. It also gave a growth [10] of 12.1%.

In the case of `O=C1CCC(=O)N1C1CCCCC1`, the growth [1] is reported as 96.4%, the growth [2] is reported as 109% and the growth [3] is reported as 112%. It also gave a growth [4] of 109%, a growth [5] of 104% and a growth [6] of 103%. The growth [7] was 91.9%, the growth [8] was 102% and the growth [9] was 97.5%. It also gave a growth [10] of 102%.

`COc1ccc(C(=O)NC(=O)Nc2ccc3c(c2)NC(=O)/C3=C\c2[nH]c(C)c(C(=O)O)c2C)c(F)c1` was tested, and the growth [1] was 58.2%, the growth [2] was 6.29% (active) and the growth [3] was 56.4%. It also gave a growth [4] of 98.8%, a growth [5] of 12% and a growth [6] of 74.1%. For the same molecule, the growth [7] was 46.8%, the growth [8] was 5.25% (active) and the growth [9] was 49.4%. It also gave a growth [10] of 74.1%.

In the case of `CC(=O)Cc1cccnc1`, the growth [1] is reported as 104%, the growth [2] is reported as 93% and the growth [3] is reported as 97%. The growth [4] was 109%, the growth [5] was 108% and the growth [6] was 114%. The growth [7] was 100%, the growth [8] was 116% and the growth [9] was 95.2%. It also gave a growth [10] of 104%.

`Nc1ncc(-c2ccc3ncnc(Nc4ccc(F)c(Cl)c4)c3c2)cn1` was tested, and the growth [1] was -35.1% (active), the growth [2] was 50% and the growth [3] was 61.3%. The growth [4] was 80.3%, the growth [5] was -17.3% (active) and the growth [6] was 65.7%. For the same molecule, the growth [7] was 1.68% (active), the growth [8] was -57.4% (active) and the growth [9] was 34.6%. It also gave a growth [10] of 59.4%.

For `Cc1cc(N2CCOCC2)nc(N(CCNc2ccnc3cc(Cl)ccc23)Cc2ccco2)n1`, the growth [1] was -22.6% (active), the growth [2] was -21.6% (active) and the growth [3] was 34.6%. For the same molecule, the growth [4] was 101%, the growth [5] was 37.2% and the growth [6] was 91.1%. For the same molecule, the growth [7] was 40.7%, the growth [8] was -64.3% (active) and the growth [9] was 64%. It also gave a growth [10] of 50.8%.

Molecule `CCNC(=O)Oc1ccc(/C(=C(/CC)Cc2ccccc2)c2ccc(OCCN3CCOCC3)cc2)cc1` has a growth [1] of 29.2%, a growth [2] of 16% and a growth [3] of 57.8%. For the same molecule, the growth [4] was 94.8%, the growth [5] was 45.9% and the growth [6] was 75.5%. The growth [7] was 59.4%, the growth [8] was 50.8% and the growth [9] was 62.5%. It also gave a growth [10] of 49.4%.

For `COc1ccc2c(c1)OC(N)=C(C#N)C2c1ccc(F)c(F)c1` (stereo not given), the growth [1] was 12.2%, the growth [2] was 7.58% (active) and the growth [3] was 33.9%. It also gave a growth [4] of 51.6%, a growth [5] of 73.6% and a growth [6] of 29%. It also gave a growth [7] of 53.5%, a growth [8] of 15.6% and a growth [9] of 35.7%. It also gave a growth [10] of 17.9%.

For `CO[C@H]1/C=C/C=C/C=C/C[C@H](OC(=O)[C@@H](C)NC(=O)C2CCCCC2)[C@H](C)[C@@H](O)/C(C)=C\CCC2=CC(=O)C=C(NC(=O)C1)C2=O`, the growth [1] was 3.26% (active), the growth [2] was -26.5% (active) and the growth [3] was -16.2% (active). For the same molecule, the growth [4] was 3.19% (active), the growth [5] was -13.9% (active) and the growth [6] was -21.3% (active). The growth [7] was 3.97% (active), the growth [8] was -19.9% (active) and the growth [9] was -16.2% (active). It also gave a growth [10] of 32%.

`CCC(N)(C(=O)O)c1ccc(F)cc1` (stereo not given) was tested, and the growth [1] was 105%, the growth [2] was 98.4% and the growth [3] was 101%. The growth [4] was 111%, the growth [5] was 117% and the growth [6] was 113%. It also gave a growth [7] of 109%, a growth [8] of 99.9% and a growth [9] of 111%. The growth [10] was 106%.

With `COc1ccc(OC)c(NCC(=O)n2nc(/C=C\c3ccc(O)c(OC)c3)cc2/C=C\c2ccc(O)c(OC)c2)c1` the growth [1] was 0.623% (active), the growth [2] was -8.66% (active) and the growth [3] was 7.25% (active). The growth [4] was 25.3%, the growth [5] was 39.2% and the growth [6] was -3.5% (active). For the same molecule, the growth [7] was 11.6%, the growth [8] was 12% and the growth [9] was 22.2%. For the same molecule, the growth [10] was 20.4%.

For `CC(C)(C)C(=O)Nc1nc2c(s1)CCc1ccn(S(=O)(=O)c3ccccc3)c1-2`, the growth [1] was 83.1%, the growth [2] was 78.6% and the growth [3] was 100%. It also gave a growth [4] of 97.7%, a growth [5] of 95.2% and a growth [6] of 96.1%. For the same molecule, the growth [7] was 97.3%, the growth [8] was 95.3% and the growth [9] was 98.6%. The growth [10] was 85.7%.

In the case of `COc1ccc2c(c1)OC(N(C(C)=O)C(C)=O)=C(C#N)C2c1ccc(F)cc1` (stereo not given), the growth [1] is reported as 12.4%, the growth [2] is reported as 3.13% (active) and the growth [3] is reported as 38.5%. The growth [4] was 65.2%, the growth [5] was 81.9% and the growth [6] was 23.9%. It also gave a growth [7] of 56.1%, a growth [8] of 11.9% and a growth [9] of 23.6%. It also gave a growth [10] of 30.6%.

With `COc1ccccc1C(OC(C)=O)OC(C)=O` the growth [1] was 88.7%, the growth [2] was 101% and the growth [3] was 112%. It also gave a growth [4] of 112%, a growth [5] of 111% and a growth [6] of 104%. For the same molecule, the growth [7] was 112%, the growth [8] was 106% and the growth [9] was 106%. For the same molecule, the growth [10] was 100%.

With `Cc1nc(-c2ccc(Cl)cc2)ccc1NC(=O)Nc1cccc(C(F)(F)F)c1` the growth [1] was 59.6%, the growth [2] was 85.3% and the growth [3] was 98.9%. The growth [4] was 121%, the growth [5] was 108% and the growth [6] was 110%. It also gave a growth [7] of 111%, a growth [8] of 111% and a growth [9] of 103%. The growth [10] was 98.1%.

For `C=C1C(=O)O[C@H]2[C@H]1CC/C(COC(=O)c1cccc3ccccc13)=C\CC[C@@]1(C)O[C@@H]21`, the growth [1] was -31.4% (active), the growth [2] was -40.5% (active) and the growth [3] was -42.8% (active). For the same molecule, the growth [4] was -47.9% (active), the growth [5] was -38.9% (active) and the growth [6] was 84.3%. The growth [7] was -68.5% (active), the growth [8] was -86.5% (active) and the growth [9] was 2.83% (active). For the same molecule, the growth [10] was -28.4% (active).

In the case of `NC(=O)C1=C[C@H]2[C@H]3C=C[C@@]2(O)C(=O)O[C@@H]3O1`, the growth [1] is reported as 50.7%, the growth [2] is reported as 61.8% and the growth [3] is reported as 48.8%. For the same molecule, the growth [4] was 101%, the growth [5] was 29.9% and the growth [6] was 86.6%. It also gave a growth [7] of 50.9%, a growth [8] of 16.8% and a growth [9] of 83.5%. The growth [10] was 75.3%.
